In the library only some 7.6% were active in any assay of this set; here they are far more common.
hERG WT inh: inhibitors of human wildtype KCNH2 potassium channel. Q12809. U2OS, BacMam KCNH2, thallium flux FluxOr; active compounds read low. activity change, % at 1.84 µM. 340,000 tested, 0.37% active;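 active = maximum activity change below -70%; inconclusive = maximum activity change between -70% and -50%; inactive = maximum activity change above -50%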
Target sequence (Q12809 whole entry, looked up): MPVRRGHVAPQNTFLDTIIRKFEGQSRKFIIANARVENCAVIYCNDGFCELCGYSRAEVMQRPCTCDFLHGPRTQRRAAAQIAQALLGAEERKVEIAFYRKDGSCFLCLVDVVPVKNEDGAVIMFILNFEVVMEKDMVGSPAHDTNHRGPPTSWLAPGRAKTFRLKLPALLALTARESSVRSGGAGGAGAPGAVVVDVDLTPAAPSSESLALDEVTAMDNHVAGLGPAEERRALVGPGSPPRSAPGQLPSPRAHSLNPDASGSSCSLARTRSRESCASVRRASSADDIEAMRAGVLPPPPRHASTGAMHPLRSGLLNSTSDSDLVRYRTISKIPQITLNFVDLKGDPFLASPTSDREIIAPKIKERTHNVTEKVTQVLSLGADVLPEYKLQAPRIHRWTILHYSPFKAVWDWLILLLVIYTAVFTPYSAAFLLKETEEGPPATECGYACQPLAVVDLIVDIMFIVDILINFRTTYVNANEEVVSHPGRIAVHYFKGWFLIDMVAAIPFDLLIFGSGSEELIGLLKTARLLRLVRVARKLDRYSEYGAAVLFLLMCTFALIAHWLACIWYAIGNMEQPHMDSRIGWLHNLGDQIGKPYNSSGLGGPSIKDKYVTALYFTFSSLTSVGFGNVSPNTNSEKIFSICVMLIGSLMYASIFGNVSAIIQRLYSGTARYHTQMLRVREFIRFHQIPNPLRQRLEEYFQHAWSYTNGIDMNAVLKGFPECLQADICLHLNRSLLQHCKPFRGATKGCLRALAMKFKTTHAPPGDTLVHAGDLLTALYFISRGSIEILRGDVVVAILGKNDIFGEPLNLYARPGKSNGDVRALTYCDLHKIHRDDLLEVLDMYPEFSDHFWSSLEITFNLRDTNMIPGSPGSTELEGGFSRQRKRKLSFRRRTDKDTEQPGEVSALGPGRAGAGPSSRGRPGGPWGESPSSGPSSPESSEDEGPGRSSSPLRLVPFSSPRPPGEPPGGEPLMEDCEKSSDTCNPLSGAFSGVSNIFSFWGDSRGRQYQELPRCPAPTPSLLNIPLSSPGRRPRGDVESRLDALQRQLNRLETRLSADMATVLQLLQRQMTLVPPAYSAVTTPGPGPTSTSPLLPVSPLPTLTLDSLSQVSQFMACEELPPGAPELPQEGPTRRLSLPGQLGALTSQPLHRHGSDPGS
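U2OS cells transduced with wild-type KCNH2 virus are loaded with FluxOr dye for 45 min, and thallium flux is measured in kinetic reads before and after stimulation buffer. Rate constants are normalized to DMSO controls.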
KB-3-1 cytotox: KB-3-1 parental cell cytotoxicity. Potency, µM (titrated, usually from 46.1 µM), most hits filed as cytotoxic. KB-3-1 viability, CellTiter-Glo ATP luminescence, 72 h. 400,000 tested, 1.4% active; also: nearly all actives have a fitted effect of over 60% in size
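Cytotoxicity in the drug-sensitive parental line KB-3-1 was scored as loss of CellTiter-Glo luminescence following 72 h incubation with compound. Values come from curve fitting of normalized concentration-response data.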
MCF10A rerep: DNA re-replication induction in MCF 10a cells; AID 624296; 350,000 tested, 2.9% active; Potency, µM (top dose mostly 46.1 µM), most hits filed as activators; MCF 10A DNA re-replication, Hoechst nuclear intensity, 48 h; also: nearly all actives have a fitted effect of over 50% in size
SW480 rerep: induces DNA re-replication in SW480 colon adenocarcinoma cells; SW480 DNA re-replication, Hoechst DNA content imaging, 48 h; Potency, µM (highest dose often 46.1 µM), actives largely listed as activators; 340,000 tested, 1.8% active; also: nearly all actives have a fitted effect of over 55% in size
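Readout is total intensity of Hoechst-stained nuclei, excited at 405 nm and collected at 500-530 nm. Compound treatment lasted 48 hr at 37 C in 5% CO2 before staining.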
KCNH2 3.1 block: blocks the human KCNH2 3.1 channel isoform; U2OS KCNH2 3.1, thallium flux FluxOr; active compounds read low; 340,000 tested, 0.95% active; activity change, % (tested at about 1.8 µM);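 active = maximum activity change below -70%; inconclusive = maximum activity change from -70% to -50%; inactive = maximum activity change above -50%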;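 also: thallium influx rate constant from kinetic fluorescence after stimulation buffer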
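Thallium flux via FluxOr fluorescence (Red40 quencher, 45 min loading) in U2OS cells virally expressing the KCNH2 3.1 isoform (1.77 x 10^8 /mL virus, overnight at 37 C). Rate constants from 2-min kinetic reads post-stimulation, normalised to positive and negative controls.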
KB-V1 cytotox: kills drug-selected multidrug resistant KB-V1 cells; 400,000 tested, 3.4% active; AID 1347076; KB-V1 MDR cells viability, CellTiter-Glo, 72 h; Potency, µM (top dose mostly 46.1 µM), actives largely listed as cytotoxic; also: nearly all actives have a fitted effect of over 60% in size
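Readout: CellTiter-Glo luminescence, 10 min after addition. Cells: KB-V1 MDR subline, 72 h at 37 degrees C with compound. Analysis: corrected, normalized data fitted to concentration-effect curves.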
Numbers stand for hits; 0 = inactive; ? = inconclusive; - = not tested or not shown; [ ] = dose if it differs, or a comment. Unless noted, calls follow the shape of the dose curve; as a rule, active = well fitted curve in the direction sought with a large enough effect; inconclusive = small, poorly fitted or top-dose-only effect, or another doubt; inactive = no such curve, though single readings can be large; an effect the other way counts as inactive or inconclusive.

SMILES	hERG WT inh	KB-3-1 cytotox	MCF10A rerep	SW480 rerep	KCNH2 3.1 block	KB-V1 cytotox
CC(=O)c1cccc(NC(=S)NC(=O)c2cccc(C)c2)c1	0	?	0	0	0	18.4µM
Cc1ccc(-c2nc(N/N=C/c3ccncc3)c3ccccc3n2)cc1	0	?	0	0	0	23µM
CCN1/C(=C/c2ccc3cc(C)ccc3[n+]2CC)Sc2ccc3sccc3c21	0	2.6µM	0	0	0	0
COc1ccc(CCN(C)c2ccc(S(=O)(=O)N3CCCC3)cc2[N+](=O)[O-])cc1OC	0	?	?	0	0	2.59µM
Cc1ccc(C(=O)NCC(=O)NCC(=O)OCC(=O)c2ccc([N+](=O)[O-])cc2)cc1	0	0	0	0	0	0
CCN1CCc2c(C#N)c(N3CCCCC3)nc(NCc3ccccc3)c2C1	0	?	?	?	0	?
CCC(=O)Nc1cccc(SC)c1	0	0	0	0	-83	0
CC(C)CCn1c(Sc2nc3ccccc3o2)nc2c1c(=O)[nH]c(=O)n2C	0	0	?	?	0	14.6µM
COC(=O)[C@@H](Cc1c[nH]c2ccccc12)NCc1ccc(B(O)O)cc1	0	0	0	1.2µM	0	0
CC1Cc2ccccc2C[N+]1(C)CC(=O)c1ccc(I)cc1 (stereo not drawn)	-	0	-	-	-	0
OC1(c2cccs2)CN(c2ccccc2)C2=[N+]1CCCC2 (stereo not drawn)	0	0	0	0	0	0
CCC(C)(C)n1nnnc1CN(Cc1ccco1)Cc1cc2cc3c(cc2[nH]c1=O)OCO3	0	0	0	0	0	?
CC(C)CNc1ncnc2[nH]ncc12	0	0	0	0	0	0
CCOc1ccc2nc(NCCCO)[nH]c2c1	0	0	0	0	0	0
CC1=CC(C)(C)N2C(=O)C3(C(C#N)=C(N)Oc4cc(C)oc(=O)c43)c3cc(C)cc1c32 (stereo not drawn)	0	?	0	0	0	0
CC1CCCCC1NC(=O)CCCn1c(=S)[nH]c2ccsc2c1=O (stereo not drawn)	0	0	0	?	0	0
O=C(Nc1cccc(-c2cn3cccnc3n2)c1)c1cc(Br)ccc1Cl	-	?	-	-	-	0
Oc1c(CNc2ccccc2)cc(COCc2ccccc2)c2cccnc12	-	0	0	0.461µM	-	0
Cc1ccc(C#N)c(SCC(=O)Nc2nccs2)n1	0	0	?	16µM	0	0
O=C(Nc1ccc2c(c1)CCC2)C1CCN(c2c3c(nc4ncnn24)CCC3)CC1	0	?	0	0	0	?
COc1ccc(C2Nc3ccccc3C(=O)N2Cc2ccco2)cc1 (stereo not drawn)	-	0	-	-	-	0
O=C(NCc1cccnc1)/C(=C\c1ccc(-c2ccc(Cl)c(Cl)c2)o1)S(=O)(=O)c1ccccc1	0	0	6.51µM	?	0	4.11µM
CCN(CC)CCN1CCn2c3c(c4cc(C)ccc42)CCCC31 (stereo not drawn)	-	0	4.11µM	14.6µM	0	0
CC(C)(C)S(=O)N1Cc2ccc(CO)cc2[C@@H]1CCO (stereo partly drawn)	0	0	0	?	0	0
Cc1ccc(-n2c3c(cc(C(=O)Nc4ccccc4C(N)=O)c2=O)C(=O)CC(C)(C)C3)cc1	-	0	-	-	-	?
SMILES	hERG WT inh	KB-3-1 cytotox	MCF10A rerep	SW480 rerep	KCNH2 3.1 block	KB-V1 cytotox
CCN1CCN(Cc2ccc(NC(=O)c3cc(NC(=O)N4CCNC4=O)cc(OC)c3)cc2C(F)(F)F)CC1	0	?	0	?	0	?
C=CCN=C(C)C1=C(O)C(C)OC1=O (stereo not drawn)	0	0	0	0	0	0
Cc1ccc(S(=O)(=O)N(Cc2cccc(Cl)c2)C(=O)N2CCN(C)CC2)cc1	0	0	0	0	0	?
O=C(Cn1cnc2c(oc3ccccc32)c1=O)Nc1ccccc1C(F)(F)F	-	0	-	-	-	0
COC(=O)Cn1cnc(C(=O)Nc2ccc(C)c(C)c2)n1	0	0	0	0	-73	0
COc1ccc(C(c2sc3ncnn3c2O)N2CCN(c3ccccc3F)CC2)cc1OC (stereo not drawn)	0	2.9µM	0	0	0	1.6µM
CC(=O)c1c(C)[nH]c(C(=O)C(C)Sc2nnc(NC3CC3)s2)c1C (stereo not drawn)	0	-	18µM	0	0	-
CCCCCn1c(=O)[nH]c2cc(C(=O)NCc3ccc(C)cc3)ccc2c1=O	-	0	-	-	-	0
O=C(CCN1C(=O)/C(=C/c2ccccc2Cl)SC1=S)NC1C=CS(=O)(=O)C1 (stereo not drawn)	0	0	14.6µM	?	0	0
CC(Nc1nc(-c2ccccc2O)nc2ccccc12)c1ccccc1 (stereo not drawn)	0	0	21µM	?	0	0
CC(C)OC(=O)CC(=O)CSc1nc2c(c(-c3cccs3)c1C#N)CCC2	0	0	21µM	0	0	0
COc1ccc(NC2=Nc3ccccc3N3C2=Nc2c(c(C)nn2-c2ccc(C)cc2)C3c2cccnc2)cc1 (stereo not drawn)	0	0	4.6µM	2.9µM	0	?
S=c1[nH]nc(-c2ccccc2)n1/N=C/c1ccc(Cl)cc1	0	0	0	0	0	0
CC(=O)N1CCN(CC(=O)Nc2cc([N+](=O)[O-])ccc2Cl)CC1	0	0	0	0	0	0
CC(=NO)C1CCC2C3CCC4CC(=NO)CCC4(C)C3C(C)(O)CC12C (stereo not drawn)	0	0	0	0	0	12µM
COc1ccccc1CNC(=O)CS(=O)(=O)Cc1ccccc1	0	0	0	0	0	0
CCCC1CCc2c(sc(N)c2C(N)=O)C1 (stereo not drawn)	0	0	?	0	0	16µM
Cc1cc(C)c(S(=O)(=O)Nc2ccc3oc4c(c3c2)C(=O)CC(C)(C)C4)cc1C	-	0	-	-	-	0
CCCn1nnnc1NCc1ccc(Cl)cc1Cl	0	0	0	0	0	0
Nc1nc(=S)[nH]c2n[nH]nc12	-	0	-	-	-	0
COc1cccc(CN2CC(C(=O)N3CCN(c4ccc(Cl)cc4)CC3)CCC2=O)c1 (stereo not drawn)	0	0	0	0	-	?
O=C(c1ccccc1)N1N=C(c2ccc(F)cc2)CC1c1ccc(F)cc1 (stereo not drawn)	0	0	0	0	0	0
O=C(N/N=C\c1cc(Cl)ccc1O)c1ccc(S(=O)(=O)N2CCCCC2)cc1	0	?	15µM	7.3µM	0	?
COc1ccc(-c2cc(C#N)nc(Cl)n2)cc1	0	0	?	0	-80	0
COc1cc(-c2nnc(SCc3cc(=O)oc4cc(O)c(O)cc34)o2)cc(OC)c1OC	0	0	?	0	0	0
CC(=O)c1cc(Cl)ccc1OCc1cccc(S(=O)(=O)N2CCOCC2)c1	0	0	0	0	0	18µM
CC(=O)OC1c2c(ccc3ccc(=O)oc23)OC(C)(C)C1OC(=O)CC(C)C (stereo not drawn)	0	0	0	0	0	12µM
COc1ccc(OCc2nn3c(Cn4cnc5ccccc54)nnc3s2)cc1	0	0	0	0	0	?
